Experimental data from PubChem BioAssay (EPA / NIEHS).
Activity calls are given as the source filed them. How the source made its calls: active means hit-call score of the fitted dose curve at least 0.9, where 1 is the maximum; inactive means score below 0.9.

Test: APR_HepG2_MitoMass_72hr: Apredica 72-hour HepG2 Assay for Mitochondrial Mass (AID 2282924);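 further: MitoTracker Red CMXRos stain intensity per cell imaged as mitochondrial mass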
Details: high-content imaging, actives raise or lower the signal
Description: APR_HepG2_72hr is a cell-based, multiplexed-readout assay that uses HepG2, a human liver cell line, with measurements taken at 72 hours after chemical dosing in a 384-well plate.APR_HepG2_MitoMass_72hr is one of 10 assay component(s) measured or calculated from the APR_HepG2_72hr assay. It is designed to make measurements of cell phenotype, a form of morphology reporter, as detected with fluorescence intensity signals by HCS Fluorescent Imaging technology.Data from the assay component APR_HepG2_MitoMass_72hr was analyzed into 1 assay endpoint. This assay endpoint, APR_HepG2_MitoMass_72hr, was analyzed with bidirectional fitting relative to DMSO as the negative control and baseline of activity. Using a type of morphology reporter, gain or loss-of-signal activity can be used to understand changes in the signaling. Furthermore, this assay endpoint can be referred to as a primary readout, because this assay has produced multiple assay endpoints where this one serves a signaling function. To generalize the intended target to other relatable targets, this assay endpoint is annotated to the cell morphology intended target family, where the subfamily is organelle conformation.
Cells were treated with dimethyl sulfoxide (DMSO) as a solvent control at a final concentration of 0.5% v/v or with compounds in DMSO with a resulting final DMSO concentration of 0.5% v/v. Compound treatment was done at concentrations of 0.39, 0.78, 1.56, 3.12, 6.24, 12.5, 25, 50, 100, and 200 uM in duplicate on each plate. Cells were treated with compounds for 1, 24, or 72 hr. Carbonyl […] m-chloro-phenylhydrazone (CCCP) and taxol were used as positive controls for mitochondrial function and cytoskeletal stability, respectively; DMSO served as the negative control for this experiment. Cells were fixed by the direct addition of 50 uL formaldehyde in Hank's Balanced Salt Solution (HBSS) to a final concentration of 3.7%. After incubation in the fixation medium for 30 min at room temperature (293-298 K), cells were rinsed twice with HBSS and treated with cell permeabilization buffer (16 uL of 0.5% Triton X-100) for 10 min at room temperature (293-298 K) before labeling. For mitochondrial membrane potential and mitochondrial measurements, pre-fixed cells were incubated with 50 uL of MitoTracker Red CMXRos (Invitrogen) at a concentration of 250 nM for 30 min before fixation. In the remaining cases, post-fixed cells were labeled by incubation with a multiplexed mixture of primary antibodies in HBSS for 60 min at room temperature (293-298 K) to detect immunoreactivity of c-Jun (1:500), phospho-histone H3 (1:100), phospho-histone H2A.x (1:200), p53 (1:400), alpha-tubulin (1:200) and Hoechst 33342 (2 ug/mL). Cells were labeled for multiplexed imaging on two separate plates: a) Hoechst 33342, MitoTracker Red, phospho-histone H3, and alpha-tubulin, and b) Hoechst 33342, phospho-histone H2A.x, and c-Jun. A final rinse with HBSS (50 uL) was performed before analysis. The primary and secondary antibodies for the proteins were phospho-histone H3 (rabbit anti-phospho-histone H3 and FITC-donkey anti-rabbit IgG), phospho-histone H2A.x (mouse anti-phospho-histone H2A.x and FITC-donkey anti-mouse IgG), c-Jun (rabbit anti-phospho-c-Jun and Cy3-donkey anti-rabbit IgG), p53 (sheep anti-p53 and Cy5-donkey anti-sheep IgG), alpha-tubulin (mouse anti-alpha-tubulin and Cy5-donkey anti-mouse IgG). These antibodies are available as the CellCiphr HepG2 assay kit (Millipore).Digital images of each well were captured using a Cellomics ArrayScan VTI (Thermo Scientific Cellomics) (0.8 NA objective, 0.63x optical coupler, and XF-93 filter set) at 20x magnification. The images were acquired using the autofocus feature of the ArrayScan instrument, which entails the following steps. First, the camera focuses on channel 1 (Hoechst 33342), where nuclei are identified. Second, a Z offset of 1 um is used for capturing mitochondria (MitoTracker Red). […]

Compound	outcome	AC50
CN(C)CCOC(c1ccccc1)c1ccccc1	inactive	
O=C(c1ccccc1)c1ccccc1	inactive	
CCCCC=O	inactive	
CC(=O)Nc1ccc(O)cc1	inactive	
CS(=O)(=O)c1ccc([C@@H](CC2CCCC2)C(=O)Nc2cnccn2)cc1Cl	inactive	
O=C(CCCN1CCC(O)(c2ccc(Cl)cc2)CC1)c1ccc(F)cc1		30.8 µM (active)
N=C(N)c1ccc(OCCCCCOc2ccc(C(=N)N)cc2)cc1		11.3 µM (active)
CCCCc1oc2ccccc2c1C(=O)c1cc(I)c(OCCN(CC)CC)c(I)c1		52.6 µM (active)
CCCCCCCCCCCCCCC	inactive	
Cc1[nH]nc2c1N=C(c1ccccc1Cl)c1cc([N+](=O)[O-])ccc1N2		0.248 µM (active)
CN(Cc1cnc2nc(N)nc(N)c2n1)c1ccc(C(=O)N[C@@H](CCC(=O)O)C(=O)O)cc1	inactive	
CCCCCCCCCCCCOS(=O)(=O)O	inactive	
O=C1NS(=O)(=O)c2ccccc21	inactive	
